# Source: PubChem (National Center for Advancing Translational Sciences (NCATS))
# Shown are actives, neighbours in structure and some others; about 9% of the full set was active somewhere.
# PLK1 PBD inh – PLK1 (human) polo-box domain binding inhibition; AID 720504; Plk1 PBD binding of FITC phosphopeptide, fluorescence polarization; Potency, µM, for the others: max response, negative = inhibition, usual class: inhibitors; P53350; 360,000 tested, 2.8% active; note: series mostly up to about 57 µM; % is set by controls: 0 for no effect and ±100 for the full control effect; nearly all actives have a fitted effect of over 65% in size
# JMJD2A Tudor – blocks the human JMJD2A Tudor domain; AlphaScreen JMJD2A-Tudor / H3K4me3 peptide binding; Potency, µM (series often up to 114 µM), without a hit: top-dose activity change, negative = inhibition, most hits filed as inhibitors; 390,000 tested, 4.4% active; note: % is set by controls: 0 for no effect and ±100 for the full control effect; nearly all actives have a fitted effect of over 50% in size
# BAZ2B inh – inhibitors of human BAZ2B bromodomain | Q9UIF8 | AlphaScreen BAZ2B-H3K14Ac peptide displacement | Potency, µM (top dose mostly 114 µM), for inactives: top-dose activity change, negative = inhibition, most hits filed as inhibitors | 360,000 tested, 4.4% active | AID 504333; note: % is set by controls: 0 for no effect and ±100 for the full control effect; nearly all actives have a fitted effect of over 60% in size
#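 AlphaScreen displacement of biotin-H3(5-23)K14Ac peptide (50 nM final) from BAZ2B (50 nM final) in PBS pH 7.4, 0.01% Tween-20; complex preformed 30 min RT, then compounds (top 110 uM) 30 min RT, beads 20 min dark.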
# G9a block – G9a (human) methyltransferase inhibition | Q96KQ7 | G9a H3K9 monomethylation, AlphaScreen, 2 h | Potency, µM (titrated, usually from 102 µM), without a hit: at the top dose activity, negative = inhibition, usual class: inhibitors | 350,000 tested, 8.8% active; note: % is set by controls: 0 for no effect and ±100 for the full control effect; nearly all actives have a fitted effect of over 75% in size
#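 Compounds were preincubated with 20 nM G9a for 15 min, after which biotinylated H3K9 peptide (500 nM) and SAM (20 uM) started a 2 h room-temperature reaction. Monomethylated product was quantified by antibody-based AlphaScreen chemiluminescence.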
# HP1b chromo inh – blocks HP1-beta chromodomain binding to methylated histone tails | AlphaScreen HP1-beta / biotin-H3K9me3 peptide binding | 390,000 tested, 0.56% active | P83916 | Potency, µM (doses to about 114 µM), without a hit: at the highest dose activity change, negative = inhibition, most hits filed as inhibitors; note: nearly all actives have a fitted effect of over 70% in size
#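 Compound inhibition of the preformed complex between 50 nM HP1-beta and 50 nM biotinylated H3K9me3 peptide was read by AlphaScreen. Buffer was PBS pH 7.4 with 0.01% Tween-20. Incubations ran 30 min at room temperature, with 10 ug/mL donor/acceptor beads.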
# ALOX12 inh – inhibitors of human 12S-lipoxygenase ALOX12. AID 1671190. Potency, µM (series often up to 108 µM), for inactives: top-dose activity change, negative = inhibition, most hits filed as inhibitors. 580,000 tested, 1.1% active. purified 12hLO, xylenol orange hydroperoxide absorbance. P18054; note: % is set by controls: 0 for no effect and ±100 for the full control effect
# Target sequence (P18054 whole entry, looked up): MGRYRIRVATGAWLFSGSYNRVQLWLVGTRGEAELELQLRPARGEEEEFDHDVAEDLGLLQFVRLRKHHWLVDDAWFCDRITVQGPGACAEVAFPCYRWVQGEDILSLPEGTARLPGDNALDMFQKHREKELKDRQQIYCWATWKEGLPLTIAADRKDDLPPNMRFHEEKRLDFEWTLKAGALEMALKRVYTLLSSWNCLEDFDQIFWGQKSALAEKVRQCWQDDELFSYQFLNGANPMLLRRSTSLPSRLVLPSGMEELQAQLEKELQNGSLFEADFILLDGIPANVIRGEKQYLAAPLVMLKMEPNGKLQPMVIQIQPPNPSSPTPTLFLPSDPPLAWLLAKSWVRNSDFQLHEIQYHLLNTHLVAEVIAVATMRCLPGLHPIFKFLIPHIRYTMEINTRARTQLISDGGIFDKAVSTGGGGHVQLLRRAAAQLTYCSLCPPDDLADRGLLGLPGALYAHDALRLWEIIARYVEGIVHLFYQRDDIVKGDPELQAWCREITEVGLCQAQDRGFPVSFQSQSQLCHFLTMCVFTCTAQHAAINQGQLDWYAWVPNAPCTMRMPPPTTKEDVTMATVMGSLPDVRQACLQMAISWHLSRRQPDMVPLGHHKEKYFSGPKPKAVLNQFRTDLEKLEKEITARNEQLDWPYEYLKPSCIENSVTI
#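 Purified human 12hLO at 150 nM in 25 mM Hepes, 0.01% Triton X-100, pH 7.0, preincubated 15 min at room temperature with compound. Reaction started with 40 uM arachidonic acid, 30 min at room temperature. Hydroperoxide measured by Fe-xylenol orange, 573/405 nm absorbance ratio.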
# * hit, by the source's call; i = inactive; u = inconclusive; x = not tested or not shown; [ ] = dose if it differs, or a comment. Calls come from the whole dose curve; as a rule, active = well fitted curve in the direction sought with a large enough effect; inconclusive = small, poorly fitted or top-dose-only effect, or another doubt; inactive = no such curve, though single readings can be large; an effect the other way counts as inactive or inconclusive. Potency is the fitted concentration of half-maximal effect.
SMILES,PLK1 PBD inh,JMJD2A Tudor,BAZ2B inh,G9a block,HP1b chromo inh,ALOX12 inh
O=C(NC1CC1)C1CCN(S(=O)(=O)c2cc([N+](=O)[O-])ccc2Cl)CC1,u,8.9µM*,32µM*,u,7%,-25%
Cc1oncc1C(=O)Nc1cccc(C#N)c1,-7%,2%,-11%,22%,26%,i
CCN1C(=NCCOC)N[C@@H](c2cccs2)C(C(=O)OC)=C1C,10%,u,-13%,x,25%,u
COc1ccc(CCNC(=O)CCN2C(=O)[C@@H]3Cc4ccccc4CN3C2=O)cc1,-14%,-11%,-3%,2%,34%,24%
O=C(CN1C(=O)C2CC=C(Cl)CC2C1=O)Nc1ccc(C(=O)O)cc1 (configuration not stated),-8%,-25%,-12%,13µM*,12%,0%
Cn1c(=O)c(-c2cc(=O)[nH][nH]2)c(O)c2ccccc21,u,35µM*,56µM*,-28%,8%,-2%
Cc1ccc(-c2ccc(CCC(=O)O)n2Cc2ccco2)cc1,-23%,u,u,50µM*,-6%,u
Cn1c(=O)[nH]c2cc3ccccc3cc21,-3%,0%,4%,1.3µM*,20%,0%
CCOC(=O)C(=CNC(N)=O)C(=O)OCC,x,x,x,x,x,-5%
CCCCc1nnc(NC(=O)CCS(=O)(=O)Cc2ccccc2)s1,-16%,1%,-2%,u,22%,i
COc1ccc(Cl)cc1-c1n[nH]c(=S)o1,-20%,-29%,-5%,u,29%,u
CC1(C)C(=O)N(Cc2ccccc2)[C@H]2CN(Cc3ccc(C#N)cc3)C[C@H]2[S+]1(=O)[O-],x,x,x,x,x,2%[176 µM]
O=C(COc1ccc(/C=N/NC(=O)c2ccccc2O)cc1)Nc1ccc([N+](=O)[O-])cc1,21µM*,-10%,-6%,7%[59 µM],37%,0%
Cc1ccc(C(=O)/C=C/c2ccc(-c3ccc(Cl)c(Cl)c3)o2)cc1,x,x,x,x,x,-81%
CC(=O)[C@@H]1[C@@H](C(=O)c2ccc(F)cc2)[C@]2(C(=O)Nc3ccccc32)[C@H]2C=Cc3cc(F)ccc3N12,-20%,u,-26%,u,u,u
O=C(Nc1ccc2c(c1)OCO2)C1CC1,-3%,u,-35%,5%[0.501 µM],-2%,-27%
COc1ccc(OCCC(=O)NC2CCCCC2)cc1,1%,4%,-7%,10%,18%,-7%
COC(=O)C1CN(C2CCCC2)CCS(=O)(=O)N1Cc1ccc(C(F)(F)F)cc1 (configuration not stated),x,x,x,x,x,14%
COc1cccc(NC(=O)C2CCN(S(=O)(=O)c3ccc4c(c3)NC(=O)CO4)CC2)c1,21µM*,u,-8%,39%,-1%,6%
COc1ccc(/C=N/Nc2cc(N3CCCC3)nc(N3CCCC3)n2)cc1,-6%,u,u,22µM*,-10%,u
O=C(O)c1nccnc1C(=O)N1CCN(c2ccccc2)CC1,-24%,u,56µM*,u,24%,-6%
CCNC(=O)COC(=O)c1cc(S(=O)(=O)N2CCCCC2)ccc1C,-1%,-10%,-2%,-7%,29%,-29%
CCC(CC)c1nnc(NC(=O)c2ccc3c(c2)OCO3)s1,27µM*,-18%,-11%,22µM*,u,11%
COc1cccc2c1C(=O)c1c(O)c3c(c(O)c1C2=O)C[C@@](O)(C(=O)CO)C[C@H]3O[C@H]1C[C@H](N)[C@H](O)[C@H](C)O1,x,x,x,x,x,-30%[57.4 µM]
Cc1ccc(NC(=O)CCN2CCC(C)CC2)cc1,5%,2%,u,x,46%,u
SMILES,PLK1 PBD inh,JMJD2A Tudor,BAZ2B inh,G9a block,HP1b chromo inh,ALOX12 inh
Cc1ccc(-c2nc3cc(NC(=O)c4cc(Br)ccc4Cl)ccc3o2)cc1,x,-12%,u,u,0%,40µM*
Cc1cc(C)n2nc(C(=O)NNC(=O)c3ccc(Cl)cc3)nc2n1,-10%,-20%,89µM*,u,29%,0%
CC[C@@H](NC(=O)[C@@H](Cc1ccccc1)NC(=O)CC[C@H]1O[C@@H](n2ccc(=O)[nH]c2=O)[C@H](O)[C@@H]1O)c1ccccc1,-6%,x,x,x,x,32µM*
O=C(NCCc1ccccc1F)C1CCC(=O)N(Cc2ccccc2F)C1 (configuration not stated),27µM*,u,-18%,9%,-1%,-5%
O=C(Cn1ncc(Cl)c(Cl)c1=O)c1ccc(Cl)cc1,-11%,4%,0%,12%[59 µM],42%,-2%
Cc1ccc(S(=O)(=O)N2CCCc3cc(NC(=O)c4c(F)cccc4F)ccc32)cc1,27µM*,u,u,5%[0.501 µM],7%,-5%
COc1c(Cl)cc(Cl)cc1CNCCNCCO,-9%,u,-11%,x,37%,10%
Cc1ccc(S(=O)(=O)N(C)CCCC(=O)Nc2ccc(F)cc2)cc1,-11%,-11%,x,-28%,38%,-20%
COc1cc(/C=N/NC(=O)CSc2cc(C)c(Br)cc2C)ccc1O,-2%,2%,4%,2%,15%,-6%
Cc1ccc2nc(C(=O)NCCc3nc(C)cc(C(F)(F)F)n3)cn2c1,x,x,x,x,x,-4%
COc1ccc(N2CCN(C(=O)c3ccccc3)CC2)c([N+](=O)[O-])c1,-5%,-27%,-33%,u,-14%,0%
Cc1nc2cc(Cl)ccc2n1CCO,4%,0%,11%,-11%[59 µM],26%,-17%
CC(O)c1n(C)c(Cl)c[n+]1C (configuration not stated),0%,u,1%,11µM*,9%,u
CN(C)CC(C)(C)CNC(=S)NCc1ccc2c(c1)OCO2,u,u,45µM*,8.9µM*,u,u
COc1ccc(NC(=O)Cc2c(C)c3ccc(OC)cc3oc2=O)cc1,x,x,x,x,x,-8%
